In the library only some 5.4% were active in any assay of this set; here they are far more common.
beta cell repl: MIN6 beta-cell proliferation induction; MIN6 cells proliferation, ATPlite luminescence, 48 h; cells starved in 0.2% serum; 100% = growth in 10% serum; actives 0.29% (n = 330,000); proliferation, % at 10 µM; AID 2380;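 active = compounds whose signal lies at least 3.5 SD above the mean of all wells on their plate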
SMARCA2 act: activators of SMARCA2 function. MG213 cells, MMTV-luciferase reporter, dexamethasone, overnight. activation, % at 9.1 µM. actives 1% (n = 370,000). AID 652017; in the data active = activation above about 7.8%
ALR H2O2 inh: blocks human ALR sulfhydryl oxidase activity; P55789; purified ALR, DTT oxidation, H2O2 HRP-luminol luminescence; inhibition, % (no concentration beside the values); actives 3.8% (n = 290,000);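 active = mean replicate inhibition above about 79%, with every replicate also reaching it, limit read from the data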
Target sequence (P55789 whole entry, looked up): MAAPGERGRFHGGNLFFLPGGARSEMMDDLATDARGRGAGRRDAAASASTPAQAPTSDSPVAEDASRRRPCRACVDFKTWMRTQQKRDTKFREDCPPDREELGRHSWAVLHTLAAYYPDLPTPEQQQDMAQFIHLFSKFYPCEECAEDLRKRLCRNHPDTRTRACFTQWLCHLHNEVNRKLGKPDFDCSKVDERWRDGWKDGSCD
M18AAP inhibitor: PfM18AAP enzyme inhibition. inhibition, % at 7.35 µM. recombinant PfM18AAP, H-Glu-NHMec fluorogenic cleavage. actives 1.2% (n = 290,000);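 active = inhibition above the campaign mean inhibition over all tested compounds plus 3 SD, cut at about 28% in these data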
Exocytosis inh: blocks lytic granule exocytosis; actives 0.66% (n = 360,000); inhibition, % at 10 µM; TALL-104 LAMP-1 surface exposure, flow cytometry; cells stimulated with thapsigargin and PMA;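 active = inhibition above about 55%, limit read from the data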
GASC-1 inh: inhibitors of human GASC-1 (JMJD2C) demethylase. GST-JMJD2C(1-420) H3K9me3 demethylation, DELFIA europium. inhibition, % at 2.35 µM. actives 0.069% (n = 330,000);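 active = more than half of a compound's replicate wells show inhibition beyond 50%, single wells judged on their own value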;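 note: signal counts dimethyl H3K9 product captured on neutravidin plate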
Target sequence (Q9H3R0 1-420 limits assumed): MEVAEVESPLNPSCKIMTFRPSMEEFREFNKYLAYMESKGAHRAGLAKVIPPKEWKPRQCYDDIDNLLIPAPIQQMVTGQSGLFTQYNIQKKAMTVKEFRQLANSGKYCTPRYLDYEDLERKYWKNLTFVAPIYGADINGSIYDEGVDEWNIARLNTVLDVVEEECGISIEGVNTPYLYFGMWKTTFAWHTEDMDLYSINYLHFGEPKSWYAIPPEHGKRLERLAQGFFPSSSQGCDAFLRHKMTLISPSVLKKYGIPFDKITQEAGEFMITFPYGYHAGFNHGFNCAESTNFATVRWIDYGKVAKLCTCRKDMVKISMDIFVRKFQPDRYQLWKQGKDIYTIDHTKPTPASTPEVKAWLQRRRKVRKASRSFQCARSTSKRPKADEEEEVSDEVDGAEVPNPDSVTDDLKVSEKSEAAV
SMARCA2 act conf: SMARCA2 activation, confirmation screen; AID 652260; MG213 cells, MMTV-luciferase with dexamethasone, luminescence, overnight; MG213 cells expressing E1A, Rb sequestered; DMSO wells 0%, reference activator 100%; activation, % at 9.1 µM; actives 30% (n = 3,500); shares compounds with SMARCA2 act;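 active = activation above its plate's cutoff, the mean activation of tested wells plus 3 SD, cut at about 7.9% in these data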
GAL4-VP16 Luc: GAL4-VP16 reporter activation counter-screen | shares compounds with SMARCA2 act | HEK293 GAL4-VP16 pG5luc reporter, luciferase luminescence; scaled: DMSO wells 0%, SAHA wells 100% | activation, % at 9.1 µM | actives 41% (n = 3,500) | AID 686939;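 active = activation above the solvent-only control well mean plus 3 SD, averaged across control plates, cut at about 5.2% in these data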
Numbers stand for hits; i = inactive; nt = not tested or not shown.

SMILES	beta cell repl	SMARCA2 act	ALR H2O2 inh	M18AAP inhibitor	Exocytosis inh	GASC-1 inh	SMARCA2 act conf	GAL4-VP16 Luc
C=CCN(CC#CC(=C)C)Cc1ccccc1	nt	i	nt	nt	nt	nt	nt	nt
COc1cc2c3nnc(-c4ccc(F)cc4)c-3cn(Cc3ccccc3F)c2cc1OC	nt	i	nt	i	i	nt	nt	nt
O=C1CN(c2ccccc2)C(=S)N1C(=O)c1ccc(Br)cc1	i	8.8	i	i	i	i	i	16
c1nc(NCC2CCCO2)c2[nH]cnc2n1 (stereo unspecified)	i	i	i	i	i	i	nt	nt
COc1ccccc1CN1CCSCC1	i	9.8	nt	i	i	i	i	i
COc1ccc(-c2nnc(NC(=O)c3ccco3)s2)cc1	i	i	nt	i	i	i	nt	nt
Cc1cc(C(=O)Nc2ccc(F)cc2)n(-c2ccccc2)n1	nt	i	nt	nt	nt	nt	nt	nt
COC(=O)CSC1=C(C#N)C(=O)NC(c2ccccc2)S1 (stereo unspecified)	i	i	nt	i	i	i	nt	nt
Cc1ccc2c(c1)N(CCCC(=O)NCc1ccc(F)cc1)C(=O)CO2	nt	i	nt	nt	nt	nt	nt	nt
Cn1c(Cc2cccs2)nnc1SCC(=O)Nc1ccc2c(c1)OCO2	nt	i	nt	nt	nt	nt	nt	nt
COc1cccc(NC(=O)CCC2CCN(C(=O)C3CC=CCC3)CC2)c1 (stereo unspecified)	i	8.0	i	i	i	i	i	i
Cc1nc(-c2ccc(NC(=O)C3CC3)cc2)cs1	i	8.2	i	i	i	i	9.7	8.9
COC(=O)c1c(C)[nH]c(C(=O)CN2C(=O)C3CC=CCC3C2=O)c1C (stereo unspecified)	i	9.0	i	nt	i	nt	i	i
COc1cccc2nc3c(C(=O)NCCN(C)C)cccc3cc12	nt	10	nt	nt	i	nt	42	i
COc1ccc(Cc2c(-c3ccc(F)cc3)nc3ccc(C)cn23)c(C)c1	nt	9.6	nt	nt	nt	nt	i	6.4
COc1ccc(Cn2cc(C(=O)c3ccccc3)c(=O)c3cc(OC)ccc32)cc1	i	8.9	i	i	i	i	i	i
CCOC(=O)[C@@]12CN(C(=O)OC(C)(C)C)CC=C1N(Cc1ccc(OC)cc1)C(=O)[C@H]2CC(=O)NCCC(C)C	nt	i	nt	nt	nt	nt	nt	nt
COC(=O)Nc1ccc(SCC(=O)c2ccc(Cl)cc2)cc1	i	i	nt	i	i	i	nt	nt
Cc1ccc(NC(=O)c2ccc(OC(=O)c3cc4ccccc4o3)cc2)cc1	i	9.1	nt	i	i	i	i	14
CC(=Nc1cccc(O)c1)c1sc2ccccc2c1O	i	14	i	31	i	i	8.1	13
O=C(NCc1ccccn1)c1cccc([N+](=O)[O-])c1	i	i	i	i	i	i	nt	nt
Cc1nc(Cl)c2c(n1)NC(=O)CO2	i	12	i	i	i	i	i	i
Cc1ccc(-c2nnc(NC(=O)c3ccco3)s2)cc1	i	9.2	nt	i	i	i	12.7	12.1
F[B-](F)(F)COCc1ccccc1C#Cc1ccccc1	nt	18	nt	nt	nt	nt	17	i
CC1C=CC=CCCC=CC=CC=CC=CC(OC2O[C@H](C)[C@@H](O)[C@H](N)[C@@H]2O)CC(O)C(C(=O)O)C(O)CC(=O)CC(O)C(O)CCC(O)CC(O)CC(O)CC(=O)OC(C)C(C)C1O (stereo partly specified)	nt	i	nt	nt	nt	nt	nt	nt
SMILES	beta cell repl	SMARCA2 act	ALR H2O2 inh	M18AAP inhibitor	Exocytosis inh	GASC-1 inh	SMARCA2 act conf	GAL4-VP16 Luc
C[C@@H]1CNC(=O)c2c(C(=O)N(C)Cc3ccccc3)ncn21	nt	i	nt	nt	nt	nt	nt	nt
COC(=O)Cc1c([C@H](C)[C@@H](OC)c2ccccc2Br)nnn1Cc1ccccc1	nt	i	nt	nt	nt	nt	nt	nt
Cc1ccc(C(=O)NCCCc2ccccc2)c(C)c1	i	10	i	i	i	i	13	8.5
Oc1cccc(/C=C/c2ccc3cccc(O)c3n2)c1	i	i	nt	i	i	i	nt	nt
COC(=O)c1cc2c(c3c4cc(C)ccc4n(S(=O)(=O)c4cccc(C)c4)c13)C(=O)N(Cc1ccccc1OC)C2	nt	i	nt	nt	nt	nt	nt	nt
O=C(/C=C\c1ccc(-c2ccccc2)o1)c1ccccc1	i	8.2	nt	i	86	i	16	8.1
CCCC(=O)O[C@]1(C(=O)COC(C)=O)CC[C@H]2[C@@H]3C[C@H](F)C4=CC(=O)C=C[C@]4(C)[C@@]3(F)[C@@H](O)C[C@@]21C	i	11	nt	i	i	i	i	i
CCn1c(C)nc2cc(C(=O)N/N=C(\C)c3ccc(N4CCOCC4)cc3)ccc21	i	i	i	i	i	i	nt	nt
C/C(=N\NC(=O)c1cc(-c2ccccc2)nc2ccccc12)c1ccc(Cl)cc1	nt	i	nt	nt	nt	nt	nt	nt
Cc1ccc2c(c1)sc1nc(=O)n(-c3ccccc3)c(=O)n12	i	12	i	i	i	i	8.4	12
N#C/C(=C\c1cccc(O)c1)C(=O)N1CCCCC1	i	i	nt	i	i	i	nt	nt
CCN1C(=O)/C(=C2/C(=O)N3c4c(cc(OC(C)=O)cc42)C(C)=CC3(C)C)SC1=S	i	10	i	i	i	i	i	i
O=C(OCC(=O)N1CCN(S(=O)(=O)c2ccc(Cl)cc2)CC1)c1ccc([N+](=O)[O-])o1	i	8.9	i	i	i	i	i	i
c1cc2ccc3ccc(-n4cnnn4)c4ccc(c1)c2c34	i	8.7	i	i	i	i	i	i
OCCN(C=NC1=NN(c2cccc(C(F)(F)F)c2)CC1)CCO	i	i	nt	i	i	i	nt	nt
Cc1nc2ccc(Cl)cc2nc(C)/c1=N\O	i	8.1	i	i	i	i	9.7	8.7
CNC(=O)c1cc(C(=O)c2c(Cl)cccc2Cl)c[nH]1	i	i	i	i	i	i	nt	nt
CCN1CCN(Cc2nc3ccc([N+](=O)[O-])cc3c(=O)n2-c2ccc(OC)cc2OC)CC1	i	i	i	i	i	i	nt	nt
Cn1c(SCC(=O)Nc2ccccc2-c2ccccc2)nnc1-c1cnccn1	nt	i	nt	nt	nt	nt	nt	nt
O=C(O)CC1S/C(=N\N=C/c2ccccc2)N(c2ccc(O)cc2)C1=O (stereo unspecified)	i	i	i	i	i	i	nt	nt
O=C(Nc1nnc(-c2ccccc2SCc2ccccc2F)s1)Nc1ccccc1F	i	8.3	nt	i	i	i	i	i
O=C(CCN1CCOCC1)N1CCCC(Nc2ccc(F)cc2)C1 (stereo unspecified)	i	i	i	i	i	i	nt	nt
Fc1ccc(-c2noc(-c3ccc4c(c3)CCO4)n2)cc1	i	i	i	i	i	i	nt	nt
O=C(C1CCCN1S(=O)(=O)c1ccc(Br)s1)N1CCN(c2ccccc2)CC1 (stereo unspecified)	nt	i	nt	nt	nt	nt	nt	nt
O=C(CCCN1CCOCC1)c1ccc2c(c1)OCCO2	i	i	i	i	i	i	nt	nt
CC(C)C(NC(=O)CCNC(=O)c1ccc(C(C)(C)C)cc1)c1nc2ccccc2[nH]1 (stereo unspecified)	i	i	i	nt	i	i	nt	nt
C[C@H]1COc2cc(Br)ccc2S(=O)(=O)N1Cc1cn(CCC2OCCO2)nn1	nt	i	nt	nt	nt	nt	nt	nt
COC(=O)c1sccc1NC(=O)c1ccc(OC)cc1	i	17	i	i	i	i	i	i
O=C(NCc1ccccc1)[C@H]1CCCN1C(=O)[C@H]1CCCN1C(=O)c1cccc(F)c1	nt	i	nt	nt	nt	nt	nt	nt
CC(C)c1cccc(-c2csc(C(O)c3ccco3)n2)c1 (stereo unspecified)	nt	9.2	nt	nt	i	nt	i	i

High-throughput results deposited in PubChem BioAssay by several laboratories.
